High-throughput results from PubChem BioAssay.
This excerpt belongs to a sample that is enriched for hits.
Cycloheximide cs – counter-screen hit for Shiga toxin inhibitors, cycloheximide; cell reporter, cycloheximide protein synthesis inhibition counterscreen; max response, %; 300,000 compounds, 12% hits; AID 2314; in the data active = max response mostly above about 13%, no sharp cut-off; inactive = mostly below about 14%; note: read at 38.3 µM for the half of the compounds with a filed dose; 0% is about no effect
AmpC inh detg – inhibitors of E. coli AmpC beta-lactamase with detergent; P00811; 370,000 compounds, 0.041% hits; Potency, µM (series often up to 114 µM), for inactives: top-dose activity change, negative = inhibition, actives largely listed as inhibitors; AmpC hydrolysis of nitrocefin, absorbance 480 nm, 0.01% Triton; AID 485294;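 note: potency is the fitted concentration of half-maximal effect; 0% = no-compound wells and -100% = no-enzyme wells; nearly all actives have a fitted effect of over 25% in size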
Target sequence (P00811 whole entry, looked up): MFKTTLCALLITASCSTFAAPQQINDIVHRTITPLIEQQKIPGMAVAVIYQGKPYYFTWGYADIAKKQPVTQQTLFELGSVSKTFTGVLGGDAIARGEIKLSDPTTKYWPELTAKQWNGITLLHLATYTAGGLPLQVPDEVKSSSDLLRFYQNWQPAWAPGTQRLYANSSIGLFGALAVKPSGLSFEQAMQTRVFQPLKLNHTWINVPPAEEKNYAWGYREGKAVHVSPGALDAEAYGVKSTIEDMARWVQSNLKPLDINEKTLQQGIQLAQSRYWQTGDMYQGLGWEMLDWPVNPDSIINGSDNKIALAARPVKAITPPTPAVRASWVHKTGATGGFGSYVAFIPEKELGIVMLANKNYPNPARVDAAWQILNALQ
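20 mM phosphate pH 7.0 + 0.01% (detergent screen) or 0.0001% Triton X-100; 5.3 nM AmpC reagent; cpd preinc 15 min RT; nitrocefin (800 uM stock) to start; A480 q20 s × 4 min; Activity was normalised to no-enzyme and no-compound control wells.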
AMA1 RON2 block – inhibitors of Plasmodium falciparum AMA1-RON2 interaction; AlphaScreen AMA1-biotinylated RON2 peptide binding; 360,000 compounds, 0.2% hits; AID 720542; Potency, µM (titrated, usually from 58.2 µM), for the others: at the top dose activity change, negative = inhibition, hits mostly inhibitors;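 note: potency is the fitted concentration of half-maximal effect; 0% = vehicle wells and -100% = peptide control; nearly all actives have a fitted effect of over 45% in size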
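AMA1 (3D7) with his tag at 25 nM final met compounds first, then biotinylated RON2 peptide at 25 nM; detection used donor plus acceptor beads, 10 µg/mL apiece, read by AlphaScreen after 30 min at room temperature.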
AmpC inh no detg – inhibitors of E. coli AmpC beta-lactamase without detergent | AID 485341 | 330,000 compounds, 0.52% hits | Potency, µM (highest dose often 57.1 µM), inactives show at the highest dose activity change, negative = inhibition, actives largely listed as inhibitors | AmpC nitrocefin hydrolysis, absorbance 480 nm, 0.0001% Triton;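 note: potency is the fitted concentration of half-maximal effect; plate controls were no compound for no effect and no enzyme for full effect; nearly all actives have a fitted effect of over 20% in size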
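20 mM phosphate pH 7.0 + 0.01% (detergent screen) or 0.0001% Triton X-100; 5.3 nM AmpC reagent; cpd preinc 15 min RT; nitrocefin (800 uM stock) to start; A480 q20 s × 4 min; Activity was normalised to no-enzyme and no-compound control wells.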
Shiga toxin inh – Shiga toxin inhibition | 290,000 compounds, 9.2% hits | AID 2315 | inhibition, % at 38.7 µM | Vero cells, Shiga toxin protein synthesis inhibition reporter; in the data active = inhibition mostly above about 28%, no sharp cut-off; inactive = mostly below about 43%; note: 0% is about no effect
SARS PLP yeast – blocks SARS-CoV papain-like protease in a yeast assay. S. cerevisiae expressing SARS-CoV PLpro, growth rescue. Potency, µM (doses to about 32.9 µM), for the others: at the highest dose activity, positive = growth rescue, most hits filed as activators. 330,000 compounds, 0.19% hits; calls by dose curve; note: potency is the fitted concentration of half-maximal effect; 0% is about no effect; nearly all actives have a fitted effect of over 55% in size
Starred values were filed as active, the others as inactive; u = inconclusive; x = no result given; + = active, no number; [ ] = remark or other dose. Unless noted, calls come from the whole dose curve; as a rule, active = well fitted curve in the direction sought with a large enough effect; inconclusive = small, poorly fitted or top-dose-only effect, or another doubt; inactive = no such curve, though single readings can be large; an effect the other way counts as inactive or inconclusive.

SMILES	Cycloheximide cs	AmpC inh detg	AMA1 RON2 block	AmpC inh no detg	Shiga toxin inh	SARS PLP yeast
O=[N+]([O-])c1ccccc1N/N=C/c1ccc2c(c1)OCO2	39.6*	0.6%	-17.0%	-10.8%	68.1*	-0.5%
CC(C)c1cc(C(=O)N2CCCC(Nc3ccc(F)c(F)c3)C2)nc(N)n1 (stereo not given)	-3.9	1.8%	5.4%	11.8%	-14.6	0.8%
Cc1cc(C([O-])=C(C(=S)Nc2ccc(F)cc2)[n+]2ccccc2)c(C)n1-c1ccc(F)cc1	x	x	-7.5%	x	x	x
CCOc1ccc(C(=O)Nc2ccc(N3CCN(C)CC3)cc2)cc1	12.0	u	-5.0%	-5.7%	14.6	1.5%
CNc1nnc(-c2cccc(N(C)C)c2)s1	45.5*	0.1%	-12.7%	-5.8%	121.6*	-10.1%
Cc1cc(C)c2c(=O)n(-c3ccccc3)[nH]c2n1	50.7*	-5.8%	-10.2%	-21.3%	88.4*	-1.0%
COc1ccc(-c2csc(-c3ccc(O)cc3)n2)cc1	51.7*	6.0%	-1.9%	-33.0%	73.1*	5.2%
CN(C)c1ccc(/C=N\NC(=O)c2csnn2)cc1	18.1*	-10.5%	6.3%	-16.4%	32.5*	-7.9%
O=C(COC(=O)c1n[nH]c2ccccc12)Nc1cccc(S(=O)(=O)N2CCOCC2)c1	5.7	4.6%	-8.2%	u	27.9	1.4%
COc1ccc(CCC(=O)NCCOc2ccc(Cl)cc2)cc1	31.7*	4.1%	5.5%	24.5%	40.2	-0.8%
CN(NC(=O)C(=O)NCc1ccco1)C(=O)Nc1ccc(Cl)cc1	x	x	13.1%	x	x	x
O=C(COC(=O)CCSc1ccc(Cl)cc1)NCc1ccco1	19.1*	-7.0%	-8.6%	-0.7%[2.29 µM]	52.9	-0.4%
COc1ccc(-c2nnc(N(C)C(=O)C3CCCO3)s2)cc1 (stereo not given)	26.0*	2.6%	0.2%	-11.5%	+	-11.2%
CCN(CC(=O)Nc1ccc(NC(C)=O)cc1)C(=O)/C=C/c1ccc2c(c1)OCO2	x	u	7.3%	-27.4%	x	-6.3%
Cc1cc(NC(=O)c2cccc(F)c2)no1	25.7*	1.2%	8.0%	-14.2%	27.5	4.3%
COc1cccc(/C=C2\SC(=S)N(CCCC(=O)N3CCCC3)C2=O)c1	3.2	-3.6%	-9.2%	87.3%	2.4	0.0%
COc1ccc2oc(=O)c(C(=O)Nc3cccc(C(=O)O)c3)cc2c1	x	2.0%	x	x	x	x
O=S(=O)(c1ccccc1)c1nc(-c2ccco2)oc1NCc1ccco1	2.1	u	3.9%	-42.1%	-1.7	-2.9%
NNC(=O)CSCc1ccc(Cl)cc1Cl	-1.4	-3.2%	102.2%	-23.0%	-5.0	-1.3%
COc1ccc(Nc2nnc(SC(C)C(=O)NC3CC3)s2)cc1 (stereo not given)	x	x	-16.8%	-40.9%	x	4.0%
CC(=O)c1cccc(NC(=O)c2csc3c2CCCCC3)c1	36.7*	3.2%	-22.4%	-35.3%	54.7*	-2.7%
COCC1CCCN(C(=O)c2cc(COc3ccc(C(C)=O)cc3)on2)C1 (stereo not given)	x	x	4.2%	x	x	x
COc1cc(NC(=O)c2c(F)cccc2F)nc(OC)n1	32.5*	-13.0%	11.6%	-4.4%	98.5*	1.6%
O=C1NC(c2cccc3ccccc23)Nc2ccccc21 (stereo not given)	x	x	9.2%	x	x	x
O=C(c1cc(Br)c(Br)s1)N1CCOCC1	x	u	34.6%	-9.5%	x	-1.4%
N#CCSC1=Nc2ccccc2C2=NC(CCC(=O)N3CCN(c4ccccc4)CC3)C(=O)N12 (stereo not given)	-4.1	-5.6%	-8.3%	38.1%	-14.7	5.7%
CCN(CC)C(=O)Nc1cnc2ccccc2c1	17.8*	-22.8%	26.0%	-10.8%	48.4	1.2%
COc1ccc(-c2nc3cc(NC(=O)c4cc5ccccc5o4)ccc3o2)cc1	x	9.9%	x	x	x	x
O=C(N/N=C\c1ccc(F)cc1)c1ccc(F)cc1	46.9*	0.1%	-1.5%	-37.5%	75.3*	-2.6%
O=C(CSc1ccc(Cl)cc1)NCC1CCCO1 (stereo not given)	16.8*	u	-6.6%	-11.8%	-2.6	-5.9%
